Experiments:
Assay in all cases: DAPPL (digital affinity profiling via proximity ligation, sequencing); 10 mM Tris-HCl pH 7.5, 50 mM NaCl, 1 mM DTT, 4% glycerol, room temperature, 30 min; GST-TFs on glutathione beads, 16-mer random dsDNA library, 0.1% formaldehyde crosslink after washing; high values mean tight binding
FEV = biological target: T1, FEV (Homo sapiens, UniProt Q99581 1-238); details: protein: recombinant; tags: N-terminal GST; dsDNA, one strand shown
T1 sequence: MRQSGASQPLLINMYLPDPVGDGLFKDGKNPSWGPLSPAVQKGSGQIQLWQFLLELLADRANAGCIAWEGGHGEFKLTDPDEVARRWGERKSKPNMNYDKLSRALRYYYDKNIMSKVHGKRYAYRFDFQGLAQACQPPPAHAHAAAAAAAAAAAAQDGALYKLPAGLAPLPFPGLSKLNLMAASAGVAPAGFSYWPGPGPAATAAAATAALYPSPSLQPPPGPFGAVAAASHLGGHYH
In short: (§1)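 Yeast served to express human transcription factors as GST fusions, which were then captured on glutathione beads and labelled with DNA barcodes. Pooled with a tag-only sample, they were incubated with 200 nmole of a 16-mer random double-stranded DNA library for 30 min at room temperature in Tris/NaCl/DTT/glycerol buffer, washed, crosslinked with 0.1% formaldehyde, ligated by proximity, amplified by PCR and sequenced. Dividing each hexamer's read frequency for a factor by its frequency for the tag-only sample gives the binding signal.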

ETV5 = ETV5 (Homo sapiens, UniProt P41161 1-510); details: protein: recombinant; tags: N-terminal GST; dsDNA, one strand shown
Chain of ETV5 (P41161 whole entry): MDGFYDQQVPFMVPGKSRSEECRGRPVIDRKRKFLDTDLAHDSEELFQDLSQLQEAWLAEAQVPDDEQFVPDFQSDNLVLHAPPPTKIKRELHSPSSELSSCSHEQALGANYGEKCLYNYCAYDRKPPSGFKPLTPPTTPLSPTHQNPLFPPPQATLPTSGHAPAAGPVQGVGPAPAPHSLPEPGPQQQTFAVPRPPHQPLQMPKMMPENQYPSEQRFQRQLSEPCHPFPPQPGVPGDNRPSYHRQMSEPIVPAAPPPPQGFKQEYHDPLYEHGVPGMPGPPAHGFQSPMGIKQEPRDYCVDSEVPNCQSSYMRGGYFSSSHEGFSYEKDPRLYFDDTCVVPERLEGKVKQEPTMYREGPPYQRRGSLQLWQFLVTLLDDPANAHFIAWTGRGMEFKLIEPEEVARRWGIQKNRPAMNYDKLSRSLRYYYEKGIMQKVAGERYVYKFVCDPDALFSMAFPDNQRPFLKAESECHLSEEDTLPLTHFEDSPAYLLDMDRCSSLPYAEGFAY
In short: as §1

HSF1 = HSF1 (Homo sapiens, UniProt Q00613 1-529); details: protein: recombinant; tags: N-terminal GST; chain copies: 3; dsDNA, one strand shown
Chain of HSF1 (Q00613 whole entry): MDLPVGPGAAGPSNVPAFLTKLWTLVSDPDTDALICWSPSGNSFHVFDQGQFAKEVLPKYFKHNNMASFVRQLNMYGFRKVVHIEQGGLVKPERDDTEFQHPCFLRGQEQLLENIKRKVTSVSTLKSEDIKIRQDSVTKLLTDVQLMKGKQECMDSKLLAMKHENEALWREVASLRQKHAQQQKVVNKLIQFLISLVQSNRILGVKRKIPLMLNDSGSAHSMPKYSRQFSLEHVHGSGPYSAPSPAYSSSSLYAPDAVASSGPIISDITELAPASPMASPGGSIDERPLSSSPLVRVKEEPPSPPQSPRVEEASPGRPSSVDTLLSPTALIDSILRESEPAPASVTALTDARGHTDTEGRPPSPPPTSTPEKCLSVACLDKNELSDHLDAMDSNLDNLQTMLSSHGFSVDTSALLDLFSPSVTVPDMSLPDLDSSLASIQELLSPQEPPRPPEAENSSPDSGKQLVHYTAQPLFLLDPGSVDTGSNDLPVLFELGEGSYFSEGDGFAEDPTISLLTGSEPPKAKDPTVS
In short: as §1

SPIC = biological target: T2, SPIC (Homo sapiens, UniProt Q8N5J4 1-248); details: protein: recombinant; tags: N-terminal GST; dsDNA, one strand shown
T2 sequence: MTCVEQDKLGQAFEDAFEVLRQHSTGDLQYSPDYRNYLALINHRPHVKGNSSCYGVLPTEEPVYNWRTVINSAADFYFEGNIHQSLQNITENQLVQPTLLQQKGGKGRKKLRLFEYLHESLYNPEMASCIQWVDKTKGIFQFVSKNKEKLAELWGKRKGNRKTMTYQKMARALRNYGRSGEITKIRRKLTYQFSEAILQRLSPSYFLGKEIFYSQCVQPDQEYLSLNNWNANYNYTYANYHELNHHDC
In short: as §1

ELF4 = ELF4 (Homo sapiens, UniProt Q99607 1-663); details: protein: recombinant; tags: N-terminal GST; dsDNA, one strand shown
Chain of ELF4 (Q99607 whole entry): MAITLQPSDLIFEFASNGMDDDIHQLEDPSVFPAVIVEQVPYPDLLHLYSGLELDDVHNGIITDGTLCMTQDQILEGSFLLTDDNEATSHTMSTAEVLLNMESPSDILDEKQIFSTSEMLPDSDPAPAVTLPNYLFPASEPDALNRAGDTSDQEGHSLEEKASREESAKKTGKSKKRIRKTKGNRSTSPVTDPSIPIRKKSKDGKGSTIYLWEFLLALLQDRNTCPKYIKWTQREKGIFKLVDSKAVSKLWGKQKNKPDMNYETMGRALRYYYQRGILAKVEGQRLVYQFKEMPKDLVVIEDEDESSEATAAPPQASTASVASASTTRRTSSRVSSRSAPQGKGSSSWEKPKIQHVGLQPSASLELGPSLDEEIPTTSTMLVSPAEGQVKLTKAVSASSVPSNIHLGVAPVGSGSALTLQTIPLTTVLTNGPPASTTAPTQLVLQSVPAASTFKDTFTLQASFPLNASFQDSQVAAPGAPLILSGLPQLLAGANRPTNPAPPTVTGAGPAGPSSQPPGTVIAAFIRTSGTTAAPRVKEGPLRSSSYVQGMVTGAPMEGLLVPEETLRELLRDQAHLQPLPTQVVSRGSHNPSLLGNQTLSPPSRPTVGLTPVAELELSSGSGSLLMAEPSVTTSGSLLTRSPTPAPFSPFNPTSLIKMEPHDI
In short: as §1

ELK4 = biological target: T3, ELK4 (Homo sapiens, UniProt P28324-2 1-405); details: protein: recombinant; tags: N-terminal GST; dsDNA, one strand shown
T3 sequence: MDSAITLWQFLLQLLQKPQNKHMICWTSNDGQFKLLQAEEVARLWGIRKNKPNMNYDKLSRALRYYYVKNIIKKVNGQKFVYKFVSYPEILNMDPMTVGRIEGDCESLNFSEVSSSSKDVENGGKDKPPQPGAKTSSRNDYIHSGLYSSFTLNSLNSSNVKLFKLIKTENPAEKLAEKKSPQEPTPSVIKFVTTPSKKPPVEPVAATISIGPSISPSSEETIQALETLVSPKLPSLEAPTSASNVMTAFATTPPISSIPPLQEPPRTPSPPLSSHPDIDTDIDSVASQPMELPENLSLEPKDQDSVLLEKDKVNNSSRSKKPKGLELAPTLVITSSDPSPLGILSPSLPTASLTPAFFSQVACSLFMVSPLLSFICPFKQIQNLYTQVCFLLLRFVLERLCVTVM
In short: as §1

ETV2 = biological target: T4, ETV2 (Homo sapiens, UniProt O00321 1-342); details: protein: recombinant; tags: N-terminal GST; dsDNA, one strand shown
T4 sequence: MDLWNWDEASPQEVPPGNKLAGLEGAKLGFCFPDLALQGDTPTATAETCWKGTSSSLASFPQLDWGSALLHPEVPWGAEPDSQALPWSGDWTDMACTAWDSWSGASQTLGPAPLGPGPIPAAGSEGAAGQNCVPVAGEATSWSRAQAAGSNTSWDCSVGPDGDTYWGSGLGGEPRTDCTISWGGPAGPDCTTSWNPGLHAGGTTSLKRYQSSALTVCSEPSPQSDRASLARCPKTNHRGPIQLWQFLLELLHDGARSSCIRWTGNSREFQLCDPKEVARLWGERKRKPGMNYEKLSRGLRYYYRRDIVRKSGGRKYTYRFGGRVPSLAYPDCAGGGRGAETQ
In short: as §1

ELF3 = biological target: T5, ELF3 (Homo sapiens, UniProt P78545 1-371); details: protein: recombinant; tags: N-terminal GST; dsDNA, one strand shown
T5 sequence: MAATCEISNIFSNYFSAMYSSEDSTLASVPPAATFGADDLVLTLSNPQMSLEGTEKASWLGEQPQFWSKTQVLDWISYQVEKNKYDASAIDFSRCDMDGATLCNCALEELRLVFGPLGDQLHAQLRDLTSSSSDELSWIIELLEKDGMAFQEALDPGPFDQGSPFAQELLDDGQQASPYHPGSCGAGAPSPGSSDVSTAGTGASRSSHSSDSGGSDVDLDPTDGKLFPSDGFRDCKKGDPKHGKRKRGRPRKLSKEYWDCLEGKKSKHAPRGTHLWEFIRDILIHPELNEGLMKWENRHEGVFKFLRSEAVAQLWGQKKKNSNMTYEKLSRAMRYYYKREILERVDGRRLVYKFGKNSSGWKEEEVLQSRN
In short: as §1

CRX = CRX (Homo sapiens, UniProt O43186 1-299); details: protein: recombinant; tags: N-terminal GST; dsDNA, one strand shown
Chain of CRX (O43186 whole entry): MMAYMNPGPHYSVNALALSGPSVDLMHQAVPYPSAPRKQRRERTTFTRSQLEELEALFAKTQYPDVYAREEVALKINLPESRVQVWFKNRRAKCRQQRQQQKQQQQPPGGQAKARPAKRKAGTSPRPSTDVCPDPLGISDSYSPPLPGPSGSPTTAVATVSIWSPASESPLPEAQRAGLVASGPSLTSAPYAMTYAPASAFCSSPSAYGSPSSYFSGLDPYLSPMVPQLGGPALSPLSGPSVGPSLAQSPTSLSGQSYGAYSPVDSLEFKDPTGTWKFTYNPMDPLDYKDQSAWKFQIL
In short: as §1

ETV1 = ETV1 (Homo sapiens, UniProt P50549 1-477); details: protein: recombinant; tags: N-terminal GST; dsDNA, one strand shown
Chain of ETV1 (P50549 whole entry): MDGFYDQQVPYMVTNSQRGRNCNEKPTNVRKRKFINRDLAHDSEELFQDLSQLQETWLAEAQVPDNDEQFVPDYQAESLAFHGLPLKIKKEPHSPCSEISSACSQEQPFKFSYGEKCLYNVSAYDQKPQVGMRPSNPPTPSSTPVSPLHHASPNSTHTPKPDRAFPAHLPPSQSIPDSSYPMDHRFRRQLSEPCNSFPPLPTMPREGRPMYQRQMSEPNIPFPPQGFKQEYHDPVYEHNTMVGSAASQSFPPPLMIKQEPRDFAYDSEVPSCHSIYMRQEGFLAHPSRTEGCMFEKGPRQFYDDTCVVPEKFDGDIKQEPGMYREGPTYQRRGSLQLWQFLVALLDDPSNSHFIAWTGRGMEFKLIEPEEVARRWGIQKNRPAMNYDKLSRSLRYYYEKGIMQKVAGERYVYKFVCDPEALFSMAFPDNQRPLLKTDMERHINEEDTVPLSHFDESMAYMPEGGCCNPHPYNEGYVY
In short: as §1

| Sequence | binding signal (FEV) | binding signal (ETV5) | binding signal (HSF1) | binding signal (SPIC) | binding signal (ELF4) | binding signal (ELK4) | binding signal (ETV2) | binding signal (ELF3) | binding signal (CRX) | binding signal (ETV1) |
| --- | --- | --- | --- | --- | --- | --- | --- | --- | --- | --- |
| CTCTGA | 1.23 fold enrichment (6-mer frequency, TF over GST control) | 1.15 fold enrichment (6-mer frequency, TF over GST control) | 1.06 fold enrichment (6-mer frequency, TF over GST control) | 1.24 fold enrichment (6-mer frequency, TF over GST control) | 1.23 fold enrichment (6-mer frequency, TF over GST control) | 1.15 fold enrichment (6-mer frequency, TF over GST control) | 1.12 fold enrichment (6-mer frequency, TF over GST control) | 1.09 fold enrichment (6-mer frequency, TF over GST control) | 1.08 fold enrichment (6-mer frequency, TF over GST control) | 1.3 fold enrichment (6-mer frequency, TF over GST control) |
| TGCTGG | 1.09 fold enrichment (6-mer frequency, TF over GST control) | 1.04 fold enrichment (6-mer frequency, TF over GST control) | 1.43 fold enrichment (6-mer frequency, TF over GST control) | 1.06 fold enrichment (6-mer frequency, TF over GST control) | 1.12 fold enrichment (6-mer frequency, TF over GST control) | 1.27 fold enrichment (6-mer frequency, TF over GST control) | 1.22 fold enrichment (6-mer frequency, TF over GST control) | 1.02 fold enrichment (6-mer frequency, TF over GST control) | 1.03 fold enrichment (6-mer frequency, TF over GST control) | 1.08 fold enrichment (6-mer frequency, TF over GST control) |
| CCCCAA | 1.16 fold enrichment (6-mer frequency, TF over GST control) | 1.12 fold enrichment (6-mer frequency, TF over GST control) | 1.06 fold enrichment (6-mer frequency, TF over GST control) | 1.06 fold enrichment (6-mer frequency, TF over GST control) | 1.21 fold enrichment (6-mer frequency, TF over GST control) | 1.16 fold enrichment (6-mer frequency, TF over GST control) | 1.15 fold enrichment (6-mer frequency, TF over GST control) | 1.24 fold enrichment (6-mer frequency, TF over GST control) | 1.05 fold enrichment (6-mer frequency, TF over GST control) | 1.15 fold enrichment (6-mer frequency, TF over GST control) |
| ACTATC | 1.13 fold enrichment (6-mer frequency, TF over GST control) | 1.13 fold enrichment (6-mer frequency, TF over GST control) | 1.13 fold enrichment (6-mer frequency, TF over GST control) | 1.19 fold enrichment (6-mer frequency, TF over GST control) | 1.24 fold enrichment (6-mer frequency, TF over GST control) | 1.2 fold enrichment (6-mer frequency, TF over GST control) | 1.32 fold enrichment (6-mer frequency, TF over GST control) | 1.22 fold enrichment (6-mer frequency, TF over GST control) | 1.15 fold enrichment (6-mer frequency, TF over GST control) | 1.15 fold enrichment (6-mer frequency, TF over GST control) |
| TTCGCC | 1.19 fold enrichment (6-mer frequency, TF over GST control) | 1.13 fold enrichment (6-mer frequency, TF over GST control) | 1.14 fold enrichment (6-mer frequency, TF over GST control) | 1.32 fold enrichment (6-mer frequency, TF over GST control) | 1.05 fold enrichment (6-mer frequency, TF over GST control) | 1.08 fold enrichment (6-mer frequency, TF over GST control) | 1.1 fold enrichment (6-mer frequency, TF over GST control) | 1.08 fold enrichment (6-mer frequency, TF over GST control) | 1 fold enrichment (6-mer frequency, TF over GST control) | 1.13 fold enrichment (6-mer frequency, TF over GST control) |
| CCGGCT | 1.8 fold enrichment (6-mer frequency, TF over GST control) | 1.89 fold enrichment (6-mer frequency, TF over GST control) | 1.3 fold enrichment (6-mer frequency, TF over GST control) | 1.46 fold enrichment (6-mer frequency, TF over GST control) | 1.68 fold enrichment (6-mer frequency, TF over GST control) | 1.53 fold enrichment (6-mer frequency, TF over GST control) | 1.84 fold enrichment (6-mer frequency, TF over GST control) | 1.8 fold enrichment (6-mer frequency, TF over GST control) | 1.6 fold enrichment (6-mer frequency, TF over GST control) | 1.81 fold enrichment (6-mer frequency, TF over GST control) |
| CTTTAT | 1.17 fold enrichment (6-mer frequency, TF over GST control) | 1.21 fold enrichment (6-mer frequency, TF over GST control) | 1.23 fold enrichment (6-mer frequency, TF over GST control) | 1.21 fold enrichment (6-mer frequency, TF over GST control) | 1.19 fold enrichment (6-mer frequency, TF over GST control) | 1.29 fold enrichment (6-mer frequency, TF over GST control) | 1.29 fold enrichment (6-mer frequency, TF over GST control) | 1.21 fold enrichment (6-mer frequency, TF over GST control) | 1.65 fold enrichment (6-mer frequency, TF over GST control) | 1.22 fold enrichment (6-mer frequency, TF over GST control) |
| TGGCTA | 1.22 fold enrichment (6-mer frequency, TF over GST control) | 1.2 fold enrichment (6-mer frequency, TF over GST control) | 1.25 fold enrichment (6-mer frequency, TF over GST control) | 1.25 fold enrichment (6-mer frequency, TF over GST control) | 1.19 fold enrichment (6-mer frequency, TF over GST control) | 1.47 fold enrichment (6-mer frequency, TF over GST control) | 1.23 fold enrichment (6-mer frequency, TF over GST control) | 1.27 fold enrichment (6-mer frequency, TF over GST control) | 1.35 fold enrichment (6-mer frequency, TF over GST control) | 1.16 fold enrichment (6-mer frequency, TF over GST control) |
